This passage reports inhibition results from PubChem BioAssay AID492993 (Johns Hopkins Ion Channel Center, 2010).

Molecules are shown by their SMILES. Among all 4,900 compounds or so, about 200 (4.1%) were called active.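 Rule for the calls: active = thallium signal drop more than 5 SD beyond the mean of the no-compound control wells, seen in both duplicate plates; inactive = the rest.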 The list is a sample of the results.

A word on the inhibition: it is the drop in the measured response relative to a control, in per cent.

The experiment deals with Inward rectifier potassium channel 2 (Mus musculus) (UniProt P35561). As to the kind of experiment: off-target Kir2.1 potassium flux block – cell-based, HEK293, thallium flux, selectivity assay for KCNK9 modulator project, confirmation (AID 492993).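 For inhibition: signal is fluorescence rise after thallium addition divided by baseline fluorescence; plate controls were assay buffer only for no effect and full block by chlorpromazine control for full effect.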 The settings on record: Kir2.1 cells, FluxOR thallium flux fluorescence, at 10 µM; stronger effect = higher value.
Chain of Inward rectifier potassium channel 2 (Mus musculus) (P35561 whole entry, looked up): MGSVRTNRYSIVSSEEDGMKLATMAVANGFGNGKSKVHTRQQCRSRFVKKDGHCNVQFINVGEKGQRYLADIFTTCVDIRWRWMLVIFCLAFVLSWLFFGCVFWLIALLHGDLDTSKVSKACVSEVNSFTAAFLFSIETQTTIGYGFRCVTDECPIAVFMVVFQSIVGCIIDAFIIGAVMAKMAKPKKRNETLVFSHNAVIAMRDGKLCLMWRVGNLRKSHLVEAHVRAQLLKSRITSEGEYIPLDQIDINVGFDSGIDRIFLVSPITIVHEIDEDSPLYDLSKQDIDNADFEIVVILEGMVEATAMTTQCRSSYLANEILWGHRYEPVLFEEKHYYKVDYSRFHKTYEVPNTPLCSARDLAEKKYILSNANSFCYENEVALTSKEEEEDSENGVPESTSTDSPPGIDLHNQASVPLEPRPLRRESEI
In the case of `FC(F)(F)c1cc(-c2ccco2)nc(NCc2ccc(Cl)cc2)n1`, the inhibition entry was “inactive”.
The entry for `O=C(NCCc1ccccc1)c1ccc2c(c1)N(Cc1ccccc1)CCS2` is “inactive”; for `Cc1ccc2c(c1)N(C(=O)CCC(=O)N1CCc3ccccc3C1)CCO2` it is “inactive”; for `COCCNc1cc(-c2ccccc2)nc2cc(-c3cccc(F)c3)nn12` it is “inactive”.
As for `Clc1ccc(Cl)c(Oc2ccc(Oc3nc(Cl)ccc3Cl)cc2)n1`, the entry is “inactive”.
Regarding `Cc1cc(C)cc(NC(=O)CSCc2cnn(-c3ccccc3)c2-n2cccc2)c1`, the inhibition was 43% (active).
As for `COC(=O)c1cccc(C(=O)N2CCCC(Nc3ccc4c(c3)OCCO4)C2)c1` (stereo not drawn), the entry is “inactive”; as for `CCCCOC(=O)CCCc1ccc([N+](=O)[O-])cc1[N+](=O)[O-]`, “inactive”; as for `Cc1cc(C)cc(OCC(=O)Nc2cc(NC(=O)COc3cc(C)cc(C)c3)cc(C(=O)O)c2)c1`, “inactive”.
The entry for `COc1ccc(OC)c(-c2csc(-c3cccs3)n2)c1` is “inactive”; for `CC1CCN(C(=O)c2ccc(CSc3ccc(Cl)cc3)cc2)CC1` it is “inactive”.
As for `O=C1N=C2SCCN2/C1=C\c1c(Cl)cccc1Cl`, the entry is “inactive”.
`COc1ccc(C2Nc3ccccc3C(=O)N2Cc2ccccc2)cc1Cn1nnc2ccccc21` (stereo not drawn): the inhibition result was “inactive”.
With `CCN(C(=O)COc1ccc(C(=O)c2ccccc2)cc1)c1ccccc1`, the inhibition result is “inactive”.
As for `Cc1cccc(C(=O)Nc2ccccc2N2CCN(c3ccc(F)cc3)CC2)c1`, the entry is “inactive”; as for `CCCOc1ccc2c3c(c(=O)oc2c1OCCC)CCC3`, “inactive”.
As for `Cc1cccc(NC(=O)N(Cc2cc3cc(C)cc(C)c3[nH]c2=O)CC2COCCO2)c1` (stereo not drawn), the inhibition entry was “inactive”.
`CCn1cnc2scc(-c3ccc(C)c(C)c3)c2c1=O`: the inhibition entry is “inactive”.
As for `Cc1cc(Cl)ccc1C(=O)C1CCCN(C(=O)CCN2CCCO2)C1` (stereo not drawn), the inhibition entry was “inactive”.
Regarding `CCOC(=O)C(C)Sc1nc2ccccc2c(=O)n1CC1CCCCC1` (stereo not drawn), the inhibition entry is “inactive”.
Turning to `Cc1csc(Nc2ccc(Cl)cc2)[n+]1-c1ccc(Cl)cc1`, the inhibition entry was “inactive”.
The entry for `COc1cc(C(CCN2CCN(c3ccccc3)CC2)c2c(OC)cc(OC)c3ccc(=O)oc23)cc(OC)c1OC` (stereo not drawn) is “inactive”.
With `COc1cccc(-c2nn(C)c3sc(C(=O)N4CCN(c5ccccc5)CC4)cc23)c1`, the inhibition entry is “inactive”.
Regarding `O=C(CSCc1ccc(Cl)cc1)N1CCN(Cc2ccc3c(c2)OCO3)CC1`, the inhibition result is “inactive”.
As to `Cc1ccc(-c2csc(NCCc3nc4cc(Cl)c(Cl)cc4n3CCOCCO)n2)cc1`, the inhibition entry is “inactive”.
The entry for `COc1ccccc1/C=C/C=N/n1c(-c2ccc(Cl)cc2Cl)n[nH]c1=S` is “inactive”.
Take `CN(CCC(=O)Nc1cc(S(=O)(=O)N(C)C)ccc1Cl)CC(=O)Nc1ccc(F)cc1`: the inhibition result is “inactive”.
In the case of `CCCCCCCCCCOC(=O)Cn1c(COc2ccc(C)cc2)[n+](C)c2ccccc21`, the inhibition is 60.5% (active).
As for `Cc1ccc(S(=O)(=O)N2CCN(C(=O)COC(=O)c3c(C)cc(C)cc3C)CC2)c(C)c1`, the entry is “inactive”; as for `CCN(CC)S(=O)(=O)c1ccc(N(C)Cc2ccc(C(F)(F)F)cc2)nc1`, “inactive”; as for `CCCCCC(O)c1cccc(OCc2ccc3ccccc3n2)c1` (stereo not drawn), 70.5% (active).
As for `Cc1cc(Oc2ccc(Cl)cc2)nc(SCC(=O)c2ccccc2)n1`, the entry is “inactive”.
The entry for `Fc1cccc(Cl)c1CSc1ccc(-c2ccco2)nn1` is “inactive”; for `COc1ccccc1NC(=O)CSc1nc2sc(C)c(C)c2c(=O)n1Cc1ccco1` it is “inactive”.
As for `Cc1cccc2cc(CN(Cc3nnnn3Cc3ccccc3)C3CCCC3)c(=O)[nH]c12`, the inhibition result is “inactive”.
In the case of `CN(CCOc1ccccc1)C(=O)c1cc(COc2c(F)cccc2F)on1`, the inhibition entry was “inactive”.
As for `CCOc1ccccc1NC(=O)C12CC3CC(C1)CC(c1ccc(C)cc1)(C3)C2`, the entry is “inactive”; as for `COc1ccc(-c2nc(CCNC(=O)c3ccc(Br)o3)cs2)cc1`, “inactive”; as for `COc1ccc(CCNc2ncnc3c2nnn3Cc2ccccc2)cc1`, “inactive”.
Turning to `COc1ccc(-c2n[nH]c3c2CN(C(=O)c2ccc(F)cc2)CC3)cc1`, the inhibition result is “inactive”.
The entry for `CCCC1=Nc2cc(C(=O)NCc3ccco3)ccc2Sc2ccccc21` is “inactive”.
As for `Fc1ccc(Cn2nnnc2C(c2cccs2)N2CCCCCC2)cc1` (stereo not drawn), the entry is “inactive”; as for `Cc1ccc(SCC(=O)c2cc(C)c(OC(=S)N(C)C)c(C)c2)cc1`, “inactive”; as for `CCOc1ccc(C(C)C)cc1S(=O)(=O)n1nc(C)cc1C`, “inactive”.
Take `COc1ccc(C2CC(c3cccs3)=Nc3ccccc3S2)cc1OC` (stereo not drawn): the inhibition entry is “inactive”.
The entry for `COC(=O)c1cc(NC2c3ccccc3C(=O)N2c2ccc(Cl)cn2)cc(C(=O)OC)c1` (stereo not drawn) is “inactive”; for `CCOC(=O)N1CCN(C(=O)COc2ccc3oc4c(c3c2)CCCC4)CC1` it is “inactive”.
`Cc1[nH]c2ccccc2c1CCN(Cc1cccs1)C(=S)NC(C)(C)C`: the inhibition result was “inactive”.
The entry for `CC1=NN(c2cccc(Cl)c2)C(=O)C12CC(C)=C(C)CS2` (stereo not drawn) is “inactive”; for `O=C(Oc1ccc(Br)cc1C(=S)N1CCOCC1)c1cccc([N+](=O)[O-])c1` it is “inactive”; for `O=C(OCC(=O)N(CCc1ccccc1)Cc1ccccc1)c1ccccc1[N+](=O)[O-]` it is “inactive”.
The entry for `O=C(NNc1ccccc1Cl)C(O)(c1cccc(C(F)(F)F)c1)c1cccc(C(F)(F)F)c1` is “inactive”; for `CCOC(=O)c1c(NC(=O)CCCN2CCOCC2)sc2c1CC(C)(C)OC2` it is “inactive”.
